Calls of active or inactive are those of the source.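 The calls were made as follows: active = a thermal shift above zero, meaning the compound raised the protein's melting temperature; inactive = the rest.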

Chain of Luciferin 4-monooxygenase (Photinus pyralis) (P08659 whole entry, looked up): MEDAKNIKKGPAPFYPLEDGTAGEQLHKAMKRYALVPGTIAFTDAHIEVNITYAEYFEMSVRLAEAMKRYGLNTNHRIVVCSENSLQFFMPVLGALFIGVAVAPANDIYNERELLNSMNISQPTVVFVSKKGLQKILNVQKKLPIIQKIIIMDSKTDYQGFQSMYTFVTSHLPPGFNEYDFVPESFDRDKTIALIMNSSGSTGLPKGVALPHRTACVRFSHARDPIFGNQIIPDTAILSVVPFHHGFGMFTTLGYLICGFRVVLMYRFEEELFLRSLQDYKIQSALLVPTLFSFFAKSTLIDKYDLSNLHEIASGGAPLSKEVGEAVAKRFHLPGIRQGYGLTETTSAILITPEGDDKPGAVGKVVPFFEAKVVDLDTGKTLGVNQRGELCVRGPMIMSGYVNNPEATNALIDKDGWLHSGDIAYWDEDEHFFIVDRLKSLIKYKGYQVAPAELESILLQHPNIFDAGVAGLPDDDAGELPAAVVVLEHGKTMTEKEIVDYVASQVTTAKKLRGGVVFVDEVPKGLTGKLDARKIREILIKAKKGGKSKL

This experiment addresses Luciferin 4-monooxygenase (Photinus pyralis) (UniProt P08659). In words: Thermal Shift Assay for Inhibitors of FLuc (Firefly Luciferase, Photinus pyralis) in Absence of ATP. To be noted: purified FLuc, SYPRO Orange thermal shift, no ATP; at 200 µM; hits give high values. The source says: Firefly (Photinus pyralis) luciferase (FLuc) is widely used as a reporter in biological assays. […] In order to determine if FLuc thermal stabilization parallels inhibitor potency, a fluorescence-based thermal denaturation assay was developed in this present study. An environmentally sensitive fluorescence dye, SYPRO Orange (Invitrogen, presently Life Technologies) was utilized to monitor the fluorescence change as a function of temperature. The dye preferentially binds to the hydrophobic regions of the protein, and its high signal-to-noise ratio, large Stokes shift and high excitation wavelength make it ideal for thermal shift application. In this assay, the melting temperature (Tm) (the inflection point of the protein melt transition) was assessed for each sample tested. Differences in the Tm between controls and compound-containing samples were determined (the thermal shift or delta Tm), and compounds were ranked by the degree of their thermal shift at the top concentration (200 uM). […] FLuc catalyzes light production in bioluminescent organisms. The reaction requires luciferin, ATP and O2 as substrate, and it includes the formation of a luciferyl-AMP intermediate and the subsequent production of light, AMP, oxyluciferin and CO2. In this study, PTC124 and analogues were evaluated for their potential to stabilize FLuc in the absence and presence of ATP. This particular BioAssay is in the absence of ATP. See related BioAssay "Thermal Shift Assay for Inhibitors of FLuc (Firefly Luciferase, Photinus pyralis) in the Presence of ATP" See [6] for more details on this assay and related studies. Welch, et al. PTC124 targets genetic disorders caused by nonsense mutations. Nature 447 (2007) 87-91. D.S. Auld, N. Thorne, W.F. Maguire, and J. Inglese, Mechanism of PTC124 activity in cell-based luciferase assays of nonsense codon suppression. […]
Assay Protocol: 1.8 uM FLuc was tested in Tris-acetate buffer (pH 7.6) or phosphate buffer saline (pH 7.4). […] Fluorescence intensity changes (Ex 490/Em 575 nm) were monitored with a charge-coupled device (CCD) camera. […]
Turning to `NC(=O)c1cccc(-c2noc(-c3ccccc3F)n2)c1`, the thermal shift (delta Tm) was 2.84 °C (active).
On to `Nc1ncnc2c1ncn2[C@@H]1O[C@H](COP(=O)(O)OC(=O)c2cccc(-c3noc(-c4ccccc4F)n3)c2)[C@@H](O)[C@H]1O`, for which the thermal shift (delta Tm) is 28.3 °C (active).
Consider `O=C(O)c1ccc(-c2noc(-c3ccccc3F)n2)cc1`, for which the thermal shift (delta Tm) is 5.87 °C (active).
